Laboratory results: PubChem BioAssay AID1347426 (Functional Genomics Laboratory (NCATS/FGL), 2020)
Hit rate of the full screen: of about 31,000 sequences, about 1,400 (4.5%) were called active.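 The calls were made as follows: active = median seed-adjusted z-score above 1 or below -1; inactive = the rest.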 The full list was thinned out, with actives kept by preference.

Test: Novel Modifiers of Survival Motor Neuron (SMN) Protein: Gene Identification via Genome-wide siRNA Screen
Settings: HEK293T SMN2-luciferase reporter, siRNA knockdown, 72 h; actives lie on both sides
Source text: Spinal muscular atrophy (SMA) is the most common neuromuscular autosomal recessive disorder and one of the leading genetic causes of infant death. SMA results from mutations inducing loss of function or deletion in the survival of motor neuron-1 gene (SMN1), leading to deficiency of the survival motor neuron (SMN) protein. Although a second nearly identical gene, SMN2, is retained in humans, its expression primarily produces an aberrantly spliced isoform that is largely unstable and quickly degraded. We performed a genome-wide RNAi screen using a cell-based reporter assay to identify genes and pathways that modulate SMN protein stability. The screen identified over 200 genes that led to the greatest increase or decrease in luciferase expression.
Using HEK293T cells stably expressing a luciferase reporter that combines the promoter and splicing based cassettes in tandem with the major portion of the native SMN2 cDNA with luciferase, we performed a genome-wide RNAi screen to identify modulators of SMN protein levels. Luciferase is expressed when full-length SMN protein is generated with luminescence signal proportional to SMN protein levels. Our luciferase-based reporter assay was used to screen Ambion Silencer Select Human Druggable Genome siRNA library (10418 genes, 3 unique siRNAs per gene) using lipid-based reverse transfection.
Briefly, 1 pmol of each siRNA was spotted to a well of a 384-well plate (Corning, Corning, NY) and 20 microL of serum-free DMEM containing […] of Lipofectamine RNAiMax (Life Technologies, Carlsbad, CA) was then added to each well. Transfected cells were maintained at 37 degrees C in 5% CO2 for 72 hours, 20 microL of ONE-Glo Reagent (Promega) was added to wells for luciferase quantification. Raw luminescence reads were normalized to Ambion(R) Silencer(R) Negative Control #2 siRNA, then log10 transformed. A robust statistical measure of median absolute deviation (MAD) to standardize siRNA activities from each screen. Common Seed Analysis was used to help prioritize clean hits as opposed to those appearing to arise from seed based off-target effects. Candidate modulators were defined as the genes having a MAD score greater than 1.0 or less than -1.0.

Sequence | median seed-adjusted z-score
CCUUCAAGCUGCAGACUAATT against THBS4 | -0.28 (inactive)
GCACAGAGGAACGAACUAATT against PSMC5 | -1.06 (active)
GAGCUGACCUUGAACGAGATT against CHGB | -1.29 (active)
GUCCGUUAACUAUCUGUUATT against GNAI3 | 0.0656 (inactive)
GGAAAUUGCUUACAGGAAATT against ARSJ | -0.0978 (inactive)
AGACCGACGUGAAAGAGGATT against HAND2 | 0.0864 (inactive)
CGCAGUAUGUGGACUAUGATT against NID2 | 0.283 (inactive)
CCGCGAAUCCAUGACAAUATT against UGCG | 0.492 (inactive)
CGAAAGUCCUCACCAACAATT against TSHZ1 | 0.526 (inactive)
AGUUUGUGAUAUCAUGAGATT against FRMPD2 | -0.329 (inactive)
AGCACGAAGGCAAACCCUATT against CRIP1 | -0.622 (inactive)
UGCUCUACAUCAACCCUGATT against FSHR | -0.462 (inactive)
GAAUCAGAAUACGUAGGAATT against PCDHA2 | 0.803 (inactive)
CUGUGAAGAUAGAAGGAUATT against CAPZA1 | -0.0237 (inactive)
GGAAAGGUCUAGAUCAGGATT against SEL1L2 | -0.342 (inactive)
ACCUGAUGGUGGGCGCAAATT against MYBPC3 | 0.304 (inactive)
GCACAGUAGUCACCAAUGATT against FUCA2 | 0.562 (inactive)
GCAUAUUCCGGUGAUAACUTT against RAB6C | -1.08 (active)
CCAGAUCAGUCCUAGCUUATT against GLIS3 | -0.00906 (inactive)
GGAGCAACAUUAUAGUCAATT against TGS1 | -0.564 (inactive)
GAGACAACCUGCAACGACATT against GDI1 | 0.198 (inactive)
GCAAGAAAAAUCUAAGGAATT against ZNF57 | 0 (inactive)

Sequence | median seed-adjusted z-score
GGAGUUUCCAGAUCUCAAATT against LGR6 | 0.237 (inactive)
GAAGGAUCUCAAACUCGAATT against NECAB1 | 0.0268 (inactive)
CUAUGGACUUCAUCGCUUUTT against EEF1E1 | -1.45 (active)
GUGUGGUAGCUAUUGACAATT against TSC22D1 | 0 (inactive)
CCUACACCAUGAUCGGAAATT against KIF26B | -0.153 (inactive)
CCAUCUGCUUUCCCGAGUATT against GNAZ | -0.604 (inactive)
GAAGCUGUGAGAUAGAGAATT against LCN8 | 0.112 (inactive)
GAAAGACUCUUACCAUUUUTT against SSBP4 | 0.254 (inactive)
AACUGGGAAUUGAGAGGUATT against SOX12 | 0.478 (inactive)
GGAUGGGCCUUGAAGCCUUTT against GPR97 | -0.0155 (inactive)
CGGAUACGCUAAAAAUCAATT against B3GNTL1 | 0 (inactive)
GCAGUUCCUAAAUUUCCGATT against SNX9 | 0.684 (inactive)
GAUGGGUUCUUGAACAUAUTT against EXOG | 0.746 (inactive)
GCACGACUUUGUACUCAGATT against HES5 | -0.00853 (inactive)
CCAGCCGUGUUGUAGCUAATT against S100B | 0.862 (inactive)
CAGCAGACGUAAAAAUUCATT against MSX2 | -0.406 (inactive)
GGAGAUCGUUCUGCACAGATT against PAEP | -0.0632 (inactive)
CAGUAUACCAUCUAACAGATT against CNTN1 | -0.796 (inactive)
GCCUUAAAAAGCACCAAAATT against ZNF16 | 0 (inactive)
GCAUAUACCAUCGCUGUAATT against SUPT16H | 1.2 (active)
GGGUUUAACUGGGAACUCUTT against GALNT8 | -0.283 (inactive)
GACCUUCACCGUUACGUUATT against HDLBP | -1.18 (active)

Sequence | median seed-adjusted z-score
CACUUGGAGUGGUGAAUCATT against NCL | 1.33 (active)
AGAGCAAGCGGAAAAGGGATT against HAND1 | 0.161 (inactive)
GCCUAGAGGAUACCCAAAATT against NPVF | 0.588 (inactive)
GAAGGGUGAUUCUAAUAUUTT against GPR174 | -0.324 (inactive)
GCUCUGAGGGAGUAUCGAATT against TROVE2 | 0.399 (inactive)
GAUAAUUCCAUGACAUUAUTT against CYP39A1 | 0.196 (inactive)
CGACAAGUCUUCGACCUGATT against DGKZ | 0 (inactive)
GAUAGAAGCAUGGAAUUGATT against MRS2 | 1.38 (active)
GAAUUCAGAUGCGAGUAAATT against RFX6 | 0.119 (inactive)
GAACCGACAAAAGUAGAUATT against RARB | 0.409 (inactive)
CCCUUGUAGUGAAACGGAATT against CYP4F8 | 0.756 (inactive)
GCUGUUAAGUAUGCCCUUATT against AKR1A1 | -0.255 (inactive)
GAUCUUCGGUGAAUCAGAATT against MRC2 | -1.34 (active)
GGCUCUUCAUGGACCUUCATT against GPR173 | -0.147 (inactive)
GAUUCCCUGCAUCAACUAATT against SQLE | -1.14 (active)
GGAGAAUGCAAUCCGCUUATT against SVIL | 0.0852 (inactive)
UGACGUGCACAGGAAGAAATT against OXCT2 | -0.449 (inactive)
GAAGGUGGAUUGCAACAAATT against GPX6 | 0.35 (inactive)
AGAUGAUUCUAGAAUCCAATT against STK32B | 0.683 (inactive)
GGCUGAUAGUUUAGGAGUUTT against EIF5B | 1.68 (active)
GAUCACGUUUGACAACAAATT against MCOLN1 | -0.522 (inactive)
AGAUCAAGCUCCUCAACAATT against KRT4 | 0.336 (inactive)

Sequence | median seed-adjusted z-score
CAGCGAUGCUACGACAAUATT against PHF17 | 1.01 (active)
GUCCUGUCUUGAUUAAAUUTT against CHST7 | 0 (inactive)
AGCUCACACUAUGCAUUGATT against KRTAP2-2 | -0.212 (inactive)
GGACCUGAUUGAUGCCGUCTT against PYCR1 | -0.171 (inactive)
AGACCAUUGAGACCCGGAATT against PRPH | 0 (inactive)
AGAUCUUCGCAAAUACUGUTT against KRT18 | 0.558 (inactive)
CUAUGAAAAUUGCAGGAGATT against GCM2 | -0.241 (inactive)
GCAUCUGCGAUGUGAGGAATT against RYBP | 0.831 (inactive)
CAGACUUAUUACUAGAUGATT against PRDX5 | -0.0386 (inactive)
GAAAGUCCAGAUGAGGAUATT against KLF9 | 0.767 (inactive)
CGUCUGACUUCGCUAGCAATT against HOXD11 | -0.185 (inactive)
CUCUUGUACCAGUUCCUGATT against SLC25A35 | -0.762 (inactive)
CCGCGCAGUUCAUCUCAAATT against SNX15 | -0.152 (inactive)
CCACGUGAUAAAUCAAGAATT against PRPF4B | -2.29 (active)
CGUCAAUUCCGGUACACUUTT against PIGM | 1.36 (active)
GCCGUGACAUGAUAGGCAUTT against DDX41 | -0.611 (inactive)
GAAGGAAGAUGGUAAGGGATT against IL6ST | -0.518 (inactive)
GAAUUAGAGUUGAGGGUAATT against MYBPC1 | 0.295 (inactive)
CCUUACCUGUAAACAGAGATT against ESR2 | -1.1 (active)
GGUUCAUGUUUGCAAUCUUTT against POLR2B | -4.81 (active)
UGAAUUUCGUAGUUCCAUATT against CNOT8 | 0.375 (inactive)
CACUGUUUCUUCACCGGCATT against ZDHHC22 | 0.00446 (inactive)

Sequence | median seed-adjusted z-score
GAAUAGAGAUCAAAUUCCATT against CD163 | 0.021 (inactive)
CUCCUGAGAUAAUAAUGAATT against RFC3 | 0.733 (inactive)
GUUUAUUUCGUACACUAAATT against KTI12 | 0.0814 (inactive)
GGGAAGCUAUGCGAAAUUATT against RBPJ | -0.452 (inactive)
GCUAGUCAAGGUUCCUAAATT against GTF2F2 | -1.14 (active)
CCCAAUCAAGUGUUACAAATT against JMJD1C | 0.0338 (inactive)
GCACCAGCCUUAACCCUCATT against RAB1B | 1.55 (active)
GCCUUAAGGUCAAGGUCUATT against UNC5B | -0.0207 (inactive)
GGAUGUUUCCUACCUAUAUTT against FOLR1 | -1.31 (active)
GGAAUACCUUAUUGAUGUATT against CST8 | -0.0126 (inactive)
GCUGGUUUAUUUAACUCGATT against E2F6 | -0.299 (inactive)
AGGAGUCCCUAAUGCUACATT against TRIM74 | 0.0932 (inactive)
GGAUUUGCCCUGACAAAAATT against ZRANB2 | 0.441 (inactive)
GGAAGAGGAGUAGACCUUATT against RAB5A | 0.244 (inactive)
CAGUACUACGUGAAACUGATT against BAT1 | -1.49 (active)
GACCAGCAAUGCCUACGUATT against FLRT1 | -0.00451 (inactive)
GACCUUCCUAGUUUCCUGATT against GIPC1 | 0 (inactive)
CCUCCGUCCUGUUUAGGAATT against LCN2 | 0.123 (inactive)
GGAGGAUACUUUAGAACAATT against NDC80 | 0.0855 (inactive)
GCACAAGUGCUGAGCCAGATT against LENG9 | 0.607 (inactive)
